The results in this text go back to PubChem BioAssay (NCI).

What all share (assay): NCI-60 one-dose screen, 48 h (100 = growth as untreated, 0 = no growth, -100 = all killed)
Assay [1] concerns SK-MEL-2 melanoma. The following applies: 10 µM unless noted.
For assay [2], the system named is SN12C renal. To be noted: 10 µM unless noted.
In assay [3] the test system is UO-31 renal. To be noted: 10 µM unless noted.
The subject of assay [4] is TK-10 renal. To be noted: 10 µM unless noted.
Assay [5] deals with CAKI-1 renal. The following applies: 10 µM unless noted.
The test system of assay [6] is CCRF-CEM leukemia. The following applies: 10 µM unless noted.
Assay [7] deals with MOLT-4 leukemia. The following applies: 10 µM unless noted.
Assay [8] concerns SR leukemia. The following applies: 10 µM unless noted.
Assay [9] concerns RPMI-8226 leukemia. The following applies: 10 µM.
Assay [10] concerns OVCAR-8 ovarian. The following applies: 10 µM unless noted.
Assay [11] relates to OVCAR-4 ovarian. To be noted: 10 µM unless noted.
Assay [12] has as its system SK-OV-3 ovarian. The following applies: 10 µM.
Assay [13] deals with IGROV1 ovarian. The following applies: 10 µM unless noted.
The subject of assay [14] is OVCAR-3 ovarian. The following applies: 10 µM unless noted.
In assay [15] the test system is HS 578T breast. The following applies: 10 µM unless noted.
The subject of assay [16] is NCI/ADR-RES ovarian. To be noted: 10 µM unless noted.
In assay [17] the test system is ACHN renal. To be noted: 10 µM unless noted.
Assay [18] has as its system OVCAR-5 ovarian. The following applies: 10 µM unless noted.
For assay [19], the system named is A498 renal. The following applies: 10 µM unless noted.

This is part of a sample that, as a whole, favours compounds with a hit. Of some 83,000 tested, about 20% had one in any assay.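 Negative percent growth values reflect cell death: -40 means 40% of the cells present at the start died, and -100 means all died.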 Values without a mark were called inactive. The source made the active and inactive calls. How the source made its calls: active means growth percent below 10; inactive means the rest.

On to `CN(C)C(=S)SCN1C(=O)c2ccc([N+](=O)[O-])cc2S1(=O)=O`, for which the growth was 112% in assay [1]; 93.1% in assay [2]; 83.1% in assay [3]; 108% in assay [4]; 96% in assay [5]; 50.6% in assay [6]. For the same molecule, the growth in assay [7] was 91.6%; in assay [8] it was 75.8%; in assay [9], 116%; in assay [10] it was 98.5%; in assay [11], 103%; in [12] it was 107%. Further, the growth in [13] is 104%; in assay [14] it was 99.3%; in assay [15], 93%; in assay [16], 96.4%.
Consider `Clc1ccc(C2=Nc3cccc4cccc(c34)N2)cc1Cl`, for which the growth in [1] is 96.2%; in assay [2] it was 110%; in assay [3], 72.3%; in assay [4], 97.9%; in [17] it was 94.7%; in assay [6], 67.4%. The growth in assay [9] is 56.8%; in [10] it was 97.7%; in [18], 126%; in [11], 32.6%; in assay [12], 98.1%; in [13], 71.8%. The growth was 86% in [14] and 95.8% in assay [16].
Regarding `ONc1nc(NO)c2[nH]cnc2n1`, the growth in assay [1] was 96%; in assay [2], 80.7%; in [3] it was 52.6%; in assay [17], 60.9%; in assay [5] it was 64.1%; in assay [19] it was 78.7%. For the same molecule, the growth in assay [6] was 12.7%; in [7], 9.57% (active); in assay [8], 21.3%; in [9], 45.1%; in assay [10], 58.3%; in assay [18] it was 89.5%. In addition, the growth is 84.7% in assay [11]; 97.1% in assay [12]; 86.9% in [13]; 87.8% in assay [14]; 108% in [15]; 74.7% in [16].
On to `CCOC(=O)c1c(Cl)c2c(n1Cc1cc(OC)cc(OC)c1)-c1oncc1CCC2`, for which the growth is 44.6% in assay [1]; 38.9% in assay [2]; 44.6% in assay [3]; 55.1% in assay [4]; 31.3% in assay [5]; -13% (active) in assay [19]. In addition, the growth was 7.48% (active) in [6]; 30% in assay [7]; 4.7% (active) in assay [8]; 9.5% (active) in assay [9]; 38.9% in [10]; 49.5% in [18]. The growth is 27.5% in [12], -17.6% (active) in assay [14], 29.6% in assay [15] and 8.44% (active) in [16].
In the case of `Cn1c2ccccc2c2nn(C(=O)c3ccccc3)c(=O)nc21`, the growth in assay [1] was 113%; in assay [2] it was 102%; in assay [3], 73.4%; in assay [17], 105%; in assay [5], 103%; in assay [19], 108%. Further, the growth was 96.9% in [6]; 104% in assay [7]; 93.7% in [8]; 98.7% in assay [9]; 117% in assay [10]; 101% in [18]. Besides, the growth in [11] was 125%; in [12], 116%; in assay [13] it was 101%; in [14] it was 122%; in [15] it was 105%.
`CCOC(=O)C(CC(c1ccccc1)N1CCCCC1)[N+](=O)[O-]` (stereo unspecified): the growth was 88.5% in assay [1]; 76.9% in [2]; 46.2% in assay [3]; 112% in assay [4]; 103% in [5]; 88.4% in [19]. For the same molecule, the growth in assay [6] is 49.5%; in [7], 63.7%; in [8], 77.7%; in assay [9] it was 57.9%; in [10], 87.1%; in [18], 104%. The growth in assay [11] is 96.5%; in [12], 97.7%; in assay [13], 76.3%; in [14], 53.3%; in [15] it was 98.6%; in assay [16], 61.4%.
In the case of `FC(F)(F)c1cc(CNc2ncc(Br)c(Cl)n2)cc(C(F)(F)F)c1`, the growth in assay [1] is 94%; in [2], 99.7%; in assay [3], 83.3%; in assay [4], 97.9%; in assay [17] it was 104%; in assay [19], 96.7%. Also, the growth in [6] is 83.2%; in assay [7], 86%; in assay [8], 85.8%; in assay [9] it was 88.5%; in [10], 101%; in assay [18] it was 102%. The growth in assay [11] is 102%; in assay [12], 92.5%; in assay [13], 91.7%; in [14], 120%; in assay [15] it was 99.4%; in assay [16], 93.2%.
`O=C1C(Br)=C(c2ccccc2)C(=O)C(Br)=C1c1ccccc1`: the growth is 99.6% in [1]; 95.2% in [2]; 77.9% in assay [3]; 102% in assay [4]; 94% in assay [5]; 67.3% in [19]. In addition, the growth in [6] is 31.9%; in assay [7] it was 52.7%; in [8], 71.1%; in assay [9], 99.2%; in assay [10] it was 91.9%; in assay [18] it was 96.7%. Moreover, the growth is 90% in [11]; 95.4% in assay [12]; 105% in assay [13]; 110% in assay [14]; 97.2% in assay [15]; 103% in assay [16].
Consider `O=C1C(N2CCOCC2)=Cc2cccc3cccc1c23`, for which the growth is 110% in assay [1]; 106% in assay [2]; 88.9% in assay [3]; 98% in assay [4]; 108% in [5]; 84.3% in assay [19]. The growth was 18.2% in assay [7]; 40.8% in assay [8]; 105% in assay [9]; 96.1% in [10]; 90.5% in [11]; 95.8% in assay [12]. For the same molecule, the growth in assay [13] is 112%; in assay [14], 101%; in [15], 86.1%; in assay [16], 99.8%.
Regarding `Clc1cccc(Cl)c1Nc1ccc2nnc(-c3ccncc3)n2n1`, the growth is 104% in assay [1]; 95.9% in assay [2]; 96.1% in [3]; 102% in assay [4]; 89.2% in assay [5]; 90.5% in [19]. Also, the growth was 80.7% in assay [6]; 96.1% in assay [7]; 62.4% in assay [8]; 93.3% in assay [9]; 97.6% in assay [10]; 102% in assay [18]. In addition, the growth in [12] is 109%; in [13], 93.8%; in assay [14], 110%; in assay [15], 103%; in assay [16], 101%.
Regarding `Cc1ccc2c(c1)c(Sc1ccc(C(=O)NO)cc1)c1n2CN(C)CC1`, the growth is 7.15% (active) in assay [1]; 9.16% (active) in assay [2]; 45.9% in assay [3]; 26.8% in assay [17]; 62.9% in assay [5]; 6.35% (active) in assay [19]. The growth in [6] was -5.94% (active); in assay [7], -10.5% (active); in [8], 5.05% (active); in [9], 1.92% (active); in [10], 5.57% (active); in assay [18], 7.36% (active). The growth is -1.78% (active) in assay [11]; 21.1% in assay [12]; 42.4% in assay [13]; -7.94% (active) in [14]; 33.5% in assay [15]; 53.1% in [16].
In the case of `O=C(N/N=C/c1ccc2c(c1)OCO2)c1cnn2c1NC(c1ccccc1)C2` (stereo unspecified), the growth in assay [1] was 50.1%; in assay [2] it was 73.7%; in assay [3], 67.5%; in assay [4] it was 70.3%; in [17], 46%; in [5], 21.1%. For the same molecule, the growth in assay [7] was 75.2%; in assay [8], 31.6%; in [9] it was 76.4%; in assay [10] it was 66.8%; in assay [18] it was 78.1%; in [11], 48.9%. Besides, the growth is 51.5% in assay [13], 25.2% in [14], 32.5% in [15] and 55.6% in assay [16].
Take `COc1ccc(/C=N/OCC(O)CN2CCC(O)CC2)cc1OC1CCCC1` (stereo unspecified): the growth in assay [1] is 105%; in assay [2], 103%; in assay [3], 88.6%; in assay [4], 106%; in [17], 104%; in [5] it was 95.4%. Moreover, the growth in assay [7] was 106%; in [8], 112%; in [9], 110%; in assay [10], 109%; in [18] it was 101%; in assay [11], 100%. The growth in assay [13] is 107%; in [14], 114%; in assay [15] it was 108%; in assay [16], 104%.
In the case of `CCN(CC)c1ccc(/C=C(\C#N)c2cc3ccccc3[nH]2)cc1`, the growth in [1] was 43.3%; in [2] it was 69.4%; in [3], 81.1%; in assay [17] it was 70.7%; in assay [5], 41.6%; in assay [19] it was 52.7%. Moreover, the growth was 50.9% in [6]; 37.8% in [7]; 24.6% in [8]; 63.4% in [10]; 72.4% in assay [18]; 68.2% in assay [11]. Also, the growth was 65.1% in assay [13], 20.9% in [14], 58.3% in [15] and 35.4% in [16].
Turning to `Cc1ccc(NS(=O)(=O)c2ccc(-c3cnc(C4CC4)o3)cc2)cc1`, the growth in assay [1] is 23.9%; in [2], 42.2%; in assay [3], 55.3%; in assay [4], 64.9%; in assay [5], 38.8%; in assay [6] it was 35.5%. The growth was 32% in assay [7]; 33.8% in assay [8]; 37.6% in [9]; 49.3% in [10]; 48.8% in assay [18]; 59% in [11]. The growth in assay [13] is 39.8%; in assay [14], -2% (active); in [15] it was -2.93% (active); in assay [16], 8.09% (active).
For `O=C1/C(=C/c2ccc(Cl)cc2)N=C(c2ccccc2)N1CCc1cccs1`, the growth in assay [1] was 69.5%; in assay [2] it was 45.6%; in assay [3], 48.4%; in assay [4], 54.8%; in assay [5], 58.1%; in assay [19], 72.7%. In addition, the growth is 85.9% in assay [6]; 76.1% in assay [9]; 36.1% in assay [10]; 62.1% in [11]; 105% in assay [12]; 55.3% in assay [13]. For the same molecule, the growth is 79.9% in assay [14], 67.7% in assay [15] and 56.7% in [16].
As to `O=C(Nc1ccccc1O)c1ccc(NS(=O)(=O)c2cccc3cccnc23)cc1`, the growth in assay [1] is 23.6%; in assay [2] it was 61.2%; in assay [3] it was 20.8%; in assay [17], 52.1%; in [5], 44.7%; in assay [19], 45.5%. Also, the growth is 33.1% in assay [6]; 28.5% in assay [7]; 32.8% in assay [8]; 15.3% in assay [9]; 23.9% in assay [10]; 74.5% in [11]. Also, the growth was 64.5% in assay [12], 58.6% in assay [13], 62.5% in assay [14] and 37.3% in assay [15].
